Measured potencies and affinities stand elsewhere. Calls of active or inactive are those of the source.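 Rule for the calls: active = fitted half-maximal dose no more than twice the top valid tested dose, for compounds that lower signal; inconclusive = fit invalid, or curve flat with activity between -70 and -30; inactive = potency past limit, curve flat within ±30, or signal increasing.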
target: NAD-dependent protein deacylase sirtuin-5, mitochondrial (Homo sapiens) (UniProt Q9NXA8); test: SIRT5 deacylase inhibitors, dose response, biochemical, fluorescence imaging, cherry-pick, set 6 (AID 720597); conditions: Purified SirT5, succinyl-peptide-AMC/trypsin fluorescence; series mostly up to 15 µM;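 note: lower AMC signal can also come from blocking the trypsin step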
Sequence (Q9NXA8 whole entry, looked up): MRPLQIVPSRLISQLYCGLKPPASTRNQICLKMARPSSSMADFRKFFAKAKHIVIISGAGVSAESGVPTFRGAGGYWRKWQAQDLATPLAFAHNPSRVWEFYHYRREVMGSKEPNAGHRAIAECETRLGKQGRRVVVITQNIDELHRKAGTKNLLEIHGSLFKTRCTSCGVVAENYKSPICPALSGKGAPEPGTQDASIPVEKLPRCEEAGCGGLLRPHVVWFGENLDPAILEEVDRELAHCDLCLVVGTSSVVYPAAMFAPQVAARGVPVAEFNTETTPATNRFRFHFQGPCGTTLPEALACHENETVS

outcome, inactive:
CCC(=O)N1CCCCN2[C@H](CO)[C@H](c3ccc(-c4cccc(C#N)c4)cc3)[C@@H]2C1
COc1ccc(NC(=O)N(C)C[C@H]2Oc3c(NS(C)(=O)=O)cccc3C(=O)N([C@@H](C)CO)C[C@H]2C)cc1
CC(C)NC(=O)N1CCCCN2[C@H](C1)[C@@H](c1ccc(C#CC3CC3)cc1)[C@@H]2CO
CC(=O)N(C)C[C@H]1Oc2ncc(-c3cccc(F)c3)cc2C(=O)N([C@@H](C)CO)C[C@H]1C
C[C@H](CO)N1C[C@H](C)[C@@H](CN(C)Cc2ccc(Oc3ccccc3)cc2)Oc2c(NC(=O)CCCCCC(=O)Nc3ccccc3N)cccc2C1=O
O=C(CCN1CCCCC1)N[C@H]1CC[C@@H](CCn2cc(-c3ccc(F)cc3)nn2)O[C@H]1CO
O=C(C[C@@H]1C[C@H]2c3cc(NC(=O)Nc4ccc(C(F)(F)F)cc4)ccc3O[C@H]2[C@H](CO)O1)NCc1ccc2c(c1)OCO2
C[C@@H]1CCCCO[C@@H](CN(C)S(=O)(=O)c2ccc(F)cc2)[C@H](C)CN([C@@H](C)CO)C(=O)c2cc(NC(=O)Nc3ccc4c(c3)OCO4)ccc2O1
CCCC#Cc1cnc2c(c1)C(=O)N([C@@H](C)CO)C[C@@H](C)[C@H](CN(C)S(=O)(=O)c1cccc(OC)c1)O2
CCS(=O)(=O)N1CC2(CN(Cc3cccc(Cl)c3)[C@H](CO)c3c2c2ccc(OC)cc2n3C)C1
C[C@@H]1CN([C@@H](C)CO)S(=O)(=O)c2ccc(C#Cc3cccc(F)c3)cc2O[C@@H]1CN(C)S(=O)(=O)c1ccccc1F
Cc1ccc(S(=O)(=O)N(C)C[C@H]2OCCCC[C@H](C)Oc3ccc(NS(=O)(=O)c4ccc(Cl)cc4)cc3C(=O)N([C@H](C)CO)C[C@@H]2C)cc1
OC[C@H]1[C@@H](c2ccc(-c3cccc(F)c3)cc2)[C@H]2CN(CCC(F)(F)F)CCCCN21
C[C@H](O)C#Cc1ccc2c(c1)O[C@H](CN(C)Cc1ccc(-c3ccccc3)cc1)[C@@H](C)CN([C@@H](C)CO)S2(=O)=O
C[C@@H]1CN([C@@H](C)CO)C(=O)c2cc(NS(=O)(=O)c3cccs3)ccc2O[C@@H](C)CCCCO[C@@H]1CN(C)Cc1ccc(C(F)(F)F)cc1
C[C@H]1CN([C@@H](C)CO)C(=O)c2cc(NC(=O)C3CCCCC3)ccc2O[C@@H]1CN(C)CC1CC1
O=C(NCC[C@H]1CC[C@@H](NS(=O)(=O)c2cccc(F)c2)[C@@H](CO)O1)C1CCOCC1
COc1ccc(NC(=O)Nc2ccc3c(c2)C(=O)N([C@@H](C)CO)C[C@H](C)[C@@H](CN(C)Cc2ccccc2)OCCCC[C@H](C)O3)cc1
Cc1ccc(S(=O)(=O)Nc2ccc3c(c2)C(=O)N([C@@H](C)CO)C[C@H](C)[C@@H](CN(C)Cc2ccc(C(F)(F)F)cc2)OCCCC[C@H](C)O3)cc1
Cc1ccc(S(=O)(=O)N(C)C[C@H]2OCCCC[C@@H](C)Oc3ccc(NS(=O)(=O)c4ccccc4)cc3C(=O)N([C@@H](C)CO)C[C@H]2C)cc1
O=C(Nc1ccccc1F)N1C[C@@H]2N[C@H](C1)C2c1ccc(/C=C/c2ccccc2)cc1 (some centres undefined)
C[C@@H]1CN([C@@H](C)CO)C(=O)c2cccc(NS(=O)(=O)c3ccc(F)cc3)c2O[C@H]1CN(C)C(=O)Nc1ccccc1
CCN1[C@@H]2c3ccc(-c4ccccc4)c(=O)n3C[C@@H]2[C@@H](CO)[C@@H]1C(=O)NCc1ccccc1
Cc1ccccc1-c1ccc([C@H]2[C@H](CO)N3CCCCN(S(=O)(=O)c4ccc(F)cc4)C[C@@H]23)cc1
CC(C)C#Cc1cnc2c(c1)C(=O)N([C@@H](C)CO)C[C@@H](C)[C@H](CN(C)C(=O)CN1CCOCC1)O2
C[C@H](CO)N1C[C@H](C)[C@@H](CN(C)S(=O)(=O)c2ccc(F)cc2)Oc2cc(C3=CCCCC3)ccc2S1(=O)=O
COc1ccccc1NC(=O)N[C@H]1CC[C@H](CCNC(=O)c2ccc3c(c2)OCO3)O[C@@H]1CO
Cc1ccc(S(=O)(=O)N(C)C[C@@H]2OCCCC[C@H](C)Oc3ccc(NS(=O)(=O)c4ccc(Cl)cc4)cc3C(=O)N([C@H](C)CO)C[C@@H]2C)cc1
COCC(=O)N1C[C@@H]2[C@H](c3ccccc31)[C@H](CO)N2Cc1cc(F)ccc1F

From PubChem BioAssay AID720597 (Broad Institute, 2013)
